Source: PubChem BioAssay (EPA / NIEHS)
The source made the active and inactive calls. How the source made its calls: active means hit-call score of the fitted dose curve at least 0.9, where 1 is the maximum; inactive means score below 0.9.

Key:
[1] = ATG_CRE_CIS: Attagene CIS-FACTORIAL HepG2 Assay for human cAMP Responsive Element (CRE) binding protein 3 (AID 2282926); conditions: HepG2 CRE cis-reporter, Attagene multiplexed mRNA; actives raise or lower the signal
Procedure, shortened: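 HepG2 cells transiently transfected with cis-element-driven multiple reporter transcription units; CRE reporter mRNA measured 24 h after dosing by RT-PCR, 6-FAM labelling, HpaI digestion and capillary electrophoresis. Bidirectional fit versus DMSO baseline.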

[2] = molecular target: CCAAT/enhancer-binding protein beta (Homo sapiens) (UniProt P17676); assay: ATG_C_EBP_CIS: Attagene CIS-FACTORIAL HepG2 Assay for human CCAAT/Enhancer Binding Protein (C/EBP) beta (AID 2282927); conditions: HepG2 Attagene cis-factorial transcription factor reporter; actives raise or lower the signal
Sequence of CCAAT/enhancer-binding protein beta (Homo sapiens) (P17676 whole entry, looked up): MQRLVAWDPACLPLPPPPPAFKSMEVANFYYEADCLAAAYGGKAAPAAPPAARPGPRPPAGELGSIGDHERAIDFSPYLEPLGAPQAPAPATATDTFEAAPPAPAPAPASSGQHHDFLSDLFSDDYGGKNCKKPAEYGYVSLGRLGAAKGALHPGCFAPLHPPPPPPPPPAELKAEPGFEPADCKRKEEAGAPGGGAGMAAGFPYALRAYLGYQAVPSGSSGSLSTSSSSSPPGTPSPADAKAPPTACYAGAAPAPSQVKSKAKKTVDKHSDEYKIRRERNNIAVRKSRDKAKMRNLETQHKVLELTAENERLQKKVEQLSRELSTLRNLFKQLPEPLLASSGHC
Procedure, shortened: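 HepG2 transiently transfected with multiplexed reporter units under cis-regulatory promoters reporting endogenous C/EBPb activity. After 24 h exposure, reporter mRNA assayed by RT-PCR, fluorescent labelling, HpaI digestion and capillary electrophoresis; bidirectional fitting versus DMSO.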

[3] = ATG_CMV_CIS: Attagene CIS-FACTORIAL HepG2 Assay for human CMV (Internal Marker) (AID 2282928); conditions: HepG2 CMV promoter reporter, transcription factor profiling; actives raise or lower the signal;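 further: endpoint acts as a background internal control marker rather than a target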
Procedure, shortened: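 Endogenous transcription factor activity read in HepG2 via transfected cis-promoter reporter units. After 24 h dosing, reporter mRNA measured by RT-PCR/capillary electrophoresis; gain or loss of signal fit relative to DMSO.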

[4] = ATG_DR4_LXR_CIS: Attagene CIS-FACTORIAL HepG2 Assay for human Liver X Receptor (LXR), DR4 submotif (AID 2282929); conditions: HepG2 Attagene DR4 cis-reporter, mRNA transcription; actives raise or lower the signal
Procedure, shortened: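 Fluorescence intensity of labelled reporter cDNA fragments, separated by capillary electrophoresis, gives the signal. HepG2 cells bearing cis-regulated reporter constructs were treated 24 h; activity fitted bidirectionally relative to DMSO negative control.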

[5] = molecular target: Aryl hydrocarbon receptor (Homo sapiens) (UniProt P35869); assay: ATG_Ahr_CIS: Attagene CIS-FACTORIAL HepG2 Assay for human Aryl Hydrocarbon Receptor (Ahr) (AID 2282930); conditions: HepG2 AhR cis-factorial reporter transcription; actives raise or lower the signal
Sequence of Aryl hydrocarbon receptor (Homo sapiens) (P35869 whole entry, looked up): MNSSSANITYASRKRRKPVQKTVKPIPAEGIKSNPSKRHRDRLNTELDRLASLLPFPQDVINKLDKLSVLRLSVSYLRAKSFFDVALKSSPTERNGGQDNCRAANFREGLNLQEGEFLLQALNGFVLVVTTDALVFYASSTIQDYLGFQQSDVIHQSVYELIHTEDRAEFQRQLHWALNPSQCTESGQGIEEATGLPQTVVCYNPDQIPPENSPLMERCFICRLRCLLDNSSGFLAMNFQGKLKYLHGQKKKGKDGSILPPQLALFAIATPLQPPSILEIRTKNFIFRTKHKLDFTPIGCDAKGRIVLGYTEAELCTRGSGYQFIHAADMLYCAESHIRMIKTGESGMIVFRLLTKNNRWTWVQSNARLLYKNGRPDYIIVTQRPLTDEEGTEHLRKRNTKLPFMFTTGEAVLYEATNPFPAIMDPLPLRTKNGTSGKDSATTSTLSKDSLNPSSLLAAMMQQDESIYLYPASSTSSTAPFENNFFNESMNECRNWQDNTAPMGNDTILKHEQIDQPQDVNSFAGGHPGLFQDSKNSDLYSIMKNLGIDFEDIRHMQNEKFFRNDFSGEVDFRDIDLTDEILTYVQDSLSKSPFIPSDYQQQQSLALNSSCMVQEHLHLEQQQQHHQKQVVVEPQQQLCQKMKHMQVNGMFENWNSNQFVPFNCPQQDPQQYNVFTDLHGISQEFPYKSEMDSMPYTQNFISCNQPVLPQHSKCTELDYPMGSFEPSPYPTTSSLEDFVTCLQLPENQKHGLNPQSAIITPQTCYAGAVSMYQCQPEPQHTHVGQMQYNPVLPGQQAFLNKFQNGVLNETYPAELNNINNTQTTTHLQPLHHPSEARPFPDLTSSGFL
Procedure, shortened: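 HepG2 cells transiently transfected with cis-element-driven multiplexed reporter units; endogenous AhR activity read as reporter mRNA 24 h after dosing, via RT-PCR, 6-FAM labelling, HpaI digestion and capillary electrophoresis. Bidirectional fit relative to DMSO.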

[6] = ATG_AP_1_CIS: Attagene CIS-FACTORIAL HepG2 Assay for human Activator Protein 1 (AP-1) (AID 2282931); conditions: HepG2 Attagene cis-factorial AP-1 reporter mRNA; actives raise or lower the signal
Procedure, shortened: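 Multiplexed HepG2 reporter assay, 24 h dosing. mRNA induction detected by RT-PCR plus capillary electrophoresis. Activity fitted in both directions against DMSO.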

[7] = ATG_AP_2_CIS: Attagene CIS-FACTORIAL HepG2 Assay for human Activator Protein 2 (AP-2) (AID 2282932); conditions: HepG2 AP-2 cis-reporter, Attagene transcription factor profiling; actives raise or lower the signal
Procedure, shortened: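 Multiplexed mRNA reporter assay in HepG2: cis-regulated units report endogenous factor activity after 24 h treatment. Fluorescence from capillary electrophoresis of RT-PCR products gives the signal, with DMSO as baseline.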

[8] = ATG_BRE_CIS: Attagene CIS-FACTORIAL HepG2 Assay for human Bone Morphogenetic Protein (BMP) Response Element (BRE) (AID 2282933); conditions: HepG2 BMP response element reporter, Attagene transcription factor profiling; actives raise or lower the signal
Procedure, shortened: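 After a 24 h chemical treatment, transiently transfected HepG2 cells were lysed for RNA; reporter transcripts were quantified by fluorescent RT-PCR and capillary electrophoresis, normalised to DMSO.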

[9] = molecular target: Retinoic acid receptor alpha (Homo sapiens) (UniProt P10276); assay: ATG_DR5_RAR_CIS: Attagene CIS-FACTORIAL HepG2 Assay for human Retinoic Acid Receptor Alpha (RARE), DR5 submotif (AID 2282934); conditions: HepG2 Attagene cis-factorial RARE DR5 reporter, mRNA; actives raise or lower the signal;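 on AC50: reporter responds to endogenous RAR alpha beta and gamma in HepG2 not RARA alone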
Sequence of Retinoic acid receptor alpha (Homo sapiens) (P10276 whole entry, looked up): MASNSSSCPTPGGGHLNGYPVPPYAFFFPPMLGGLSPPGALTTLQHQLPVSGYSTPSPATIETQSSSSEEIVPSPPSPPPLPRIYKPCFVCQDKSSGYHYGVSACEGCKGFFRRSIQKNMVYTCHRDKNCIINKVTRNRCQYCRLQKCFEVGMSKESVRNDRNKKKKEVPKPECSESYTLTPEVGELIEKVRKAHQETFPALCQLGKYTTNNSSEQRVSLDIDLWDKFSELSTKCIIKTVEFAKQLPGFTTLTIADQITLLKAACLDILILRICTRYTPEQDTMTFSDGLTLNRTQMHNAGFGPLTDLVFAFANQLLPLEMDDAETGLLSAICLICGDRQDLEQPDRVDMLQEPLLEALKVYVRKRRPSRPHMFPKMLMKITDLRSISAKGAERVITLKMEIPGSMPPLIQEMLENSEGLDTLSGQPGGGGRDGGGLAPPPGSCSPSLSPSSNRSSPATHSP
Procedure, shortened: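 HepG2 cells transiently transfected with multiplexed reporter units; DR5 cis-element drives reporter through endogenous transcription factors. After 24 h dosing, reporter mRNA quantified by RT-PCR, fluorescent labeling, HpaI digestion and capillary electrophoresis; bidirectional fitting versus DMSO.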

[10] = molecular target: Transcription factor E2F1 (Homo sapiens) (UniProt Q01094); assay: ATG_E2F_CIS: Attagene CIS-FACTORIAL HepG2 Assay for human E2F Transcription Factor 1 (AID 2282935); conditions: HepG2 Attagene cis-reporter, E2F reporter RNA transcripts; actives raise or lower the signal
Sequence of Transcription factor E2F1 (Homo sapiens) (Q01094 whole entry, looked up): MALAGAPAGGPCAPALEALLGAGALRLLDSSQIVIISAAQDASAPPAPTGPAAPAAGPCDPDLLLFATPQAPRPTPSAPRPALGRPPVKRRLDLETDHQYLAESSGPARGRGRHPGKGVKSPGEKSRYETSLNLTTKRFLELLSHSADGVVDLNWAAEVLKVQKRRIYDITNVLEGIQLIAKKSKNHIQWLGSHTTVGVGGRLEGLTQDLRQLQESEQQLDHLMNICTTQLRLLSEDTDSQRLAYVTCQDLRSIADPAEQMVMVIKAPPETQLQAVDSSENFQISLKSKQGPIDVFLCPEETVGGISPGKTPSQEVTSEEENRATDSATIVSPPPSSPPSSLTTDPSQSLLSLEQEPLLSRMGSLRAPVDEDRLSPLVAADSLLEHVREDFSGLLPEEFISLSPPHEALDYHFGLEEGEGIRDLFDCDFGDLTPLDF
Procedure, shortened: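 Measures reporter transcript levels via RT-PCR with capillary electrophoresis detection in HepG2 cells harboring cis-regulated reporter units; 24 h post-dose; bidirectional curve fitting with DMSO as baseline.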

SMILES | AC50 [1] | outcome [2] | AC50 [3] | outcome [4] | outcome [5] | outcome [6] | outcome [7] | AC50 [8] | outcome [9] | outcome [10] | outcome [3] | AC50 [4] | AC50 [6] | outcome [8] | AC50 [9] | outcome [1]
O=P(OC(CCl)CCl)(OC(CCl)CCl)OC(CCl)CCl | 72.3 µM (active) | inactive | 100 µM (active) | inactive | inactive | inactive | inactive | 70.4 µM (active) | inactive | inactive | – | – | – | – | – | –
CC(C)c1cccc(C(C)C)c1N1C(=O)c2ccc(O)cc2C1=O | 56 µM (active) | inactive | – | – | inactive | – | inactive | – | – | inactive | inactive | 12.1 µM (active) | 24.1 µM (active) | inactive | 5.9 µM (active) | –
O=C(NS(=O)(=O)/C=C/c1ccccc1)c1ccc(F)cc1Cl | – | inactive | – | inactive | inactive | inactive | inactive | – | inactive | inactive | inactive | – | – | inactive | – | inactive
CC[C@H]1OC(=O)[C@H](C)[C@@H](O[C@H]2C[C@@](C)(OC)[C@@H](O)[C@H](C)O2)[C@H](C)[C@@H](O[C@@H]2O[C@H](C)C[C@H](N(C)C)[C@H]2O)[C@](C)(O)C[C@@H](C)C(=O)[C@H](C)[C@@H](O)[C@]1(C)O | – | inactive | – | inactive | inactive | inactive | inactive | – | inactive | inactive | inactive | – | – | inactive | – | inactive
COCCOCCOCCOC | – | inactive | – | inactive | inactive | inactive | inactive | – | inactive | inactive | inactive | – | – | inactive | – | inactive
O=C1CCCCCN1 | – | inactive | – | inactive | inactive | inactive | inactive | – | inactive | inactive | inactive | – | – | inactive | – | inactive
O=C(OC[C@H]1O[C@@H](OC(=O)c2cc(O)c(O)c(OC(=O)c3cc(O)c(O)c(O)c3)c2)[C@H](OC(=O)c2cc(O)c(O)c(OC(=O)c3cc(O)c(O)c(O)c3)c2)[C@@H](OC(=O)c2cc(O)c(O)c(OC(=O)c3cc(O)c(O)c(O)c3)c2)[C@@H]1OC(=O)c1cc(O)c(O)c(OC(=O)c2cc(O)c(O)c(O)c2)c1)c1cc(O)c(O)c(OC(=O)c2cc(O)c(O)c(O)c2)c1 | – | inactive | – | inactive | inactive | inactive | inactive | – | inactive | inactive | inactive | – | – | inactive | – | inactive
Nc1nc2ncc(CNc3ccc(C(=O)N[C@@H](CCC(=O)O)C(=O)O)cc3)nc2c(=O)[nH]1 | – | inactive | – | inactive | inactive | inactive | inactive | – | inactive | inactive | inactive | – | – | inactive | – | inactive
CCCCCCCCCCCCc1ccccc1 | – | inactive | – | inactive | inactive | inactive | inactive | – | inactive | inactive | inactive | – | – | inactive | – | inactive
CC1=CC(=O)CC(C)(C)C1 | – | inactive | – | inactive | inactive | inactive | inactive | – | inactive | inactive | inactive | – | – | inactive | – | inactive
Cc1ccc(S(=O)(=O)O)cc1C | – | inactive | – | inactive | inactive | inactive | inactive | – | inactive | inactive | inactive | – | – | inactive | – | inactive
